# According to PubChem BioAssay (NCATS):
# Where “and” joins values, the source holds several entries; their conditions need not be identical. Equal entries are not always repeated. Inconclusive results are not listed. Calls of active or inactive are those of the source. Unless noted, calls come from the whole dose curve; as a rule, active = well fitted curve in the direction sought with a large enough effect; inconclusive = small, poorly fitted or top-dose-only effect, or another doubt; inactive = no such curve, though single readings can be large; an effect the other way counts as inactive or inconclusive.
# Experiments:
# [1] = Cellular Toxicity (caspase-3) Jurkat (AID 655); details: Jurkat caspase-3 activation, luminescence; caspase-3 activation: at 92.2 µM (top of the series), DMSO = 0%, tamoxifen = 100%;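 note: cells exposed to compound for 16 h at 37 °C before reading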
# Procedure, shortened: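 Jurkat cells (5000/well) in complete medium were treated with compounds for 16 hr at 37 °C, then Caspase-Glo 3/7 luminescence was read after 20 min at room temperature. Data normalized to DMSO (basal) and 100 uM tamoxifen (100%); AC50 from Hill fit.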
# [2] = target: Cytochrome P450 3A4 (Homo sapiens) (UniProt P08684); assay: qHTS Assay for Inhibitors and Substrates of Cytochrome P450 3A4 (AID 884); note: nearly all actives have a fitted effect of over 50% in size; note: potency is the fitted concentration of half-maximal effect
# Procedure, shortened: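 20 nM human CYP3A4 with 25 uM Luciferin-PPXE (at KM) in 200 mM KPO4, preincubated 10 min with compound; NADPH regeneration started a 60 min RT reaction. Luciferin detected by luminescence, normalized to 57 uM ketoconazole as full inhibition.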
# [3] = Cell Viability - LYMP2-026 (AID 989); note: nearly all actives have a fitted effect of over 50% in size; note: potency is the fitted concentration of half-maximal effect
# Procedure, shortened: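 Human lymphoblastoid cells (2500/well) in complete medium were preincubated 5 hr at 37 C, then exposed to compounds for 24 hr at 37 C. Cellular ATP was read by CellTiter-Glo luminescence; AC50 from Hill-equation fits of concentration-response data.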
# [4] = target: Bile acid receptor (Homo sapiens) (UniProt Q96RI1); assay: qHTS assay for small molecule agonists of farnesoid X receptor signaling (AID 588527; calls by dose curve;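 note: 0% = vehicle basal and 100% = reference agonist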); details: HEK293T FXR-UAS-bla, beta-lactamase ratio, 16 h; activation: stronger effect = higher value
# Procedure, shortened: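 FXR-UAS-bla HEK293T cells (10% dialyzed FBS) preincubated 5-7 h at 37 C, then compounds at up to 92 uM for 16 h at 37 C. CCF4 beta-lactamase read-out after 2 h RT. Normalized to chenodeoxycholic acid (100 uM) and DMSO; Hill fit gave EC50 and efficacy.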
# [5] = target: Glucocorticoid receptor (Homo sapiens) (UniProt P04150); assay: qHTS assay for small molecule antagonists of glucocorticoid receptor signaling (AID 588533; active = well fitted inhibition curve with a large enough effect in the signal ratio, with a control signal flat, not every such curve was filed as active; the % refers to the signal ratio;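 note: cells stimulated with 2 nM dexamethasone as agonist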; note: potency is the fitted concentration of half-maximal effect)
# Procedure, shortened: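 Antagonist-mode qHTS: compound titrations added to GRE-bla HeLa cells, then dexamethasone 2 nM final; 18 h, 37 C. CCF4 FRET fluorescence normalized to dexamethasone and DMSO; IC50 from Hill fit.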
# [6] = target: Vitamin D3 receptor (Homo sapiens) (UniProt P11473); assay: qHTS assay for small molecule antagonists of vitamin D receptor signaling (AID 588541; calls by dose curve; note: potency is the fitted concentration of half-maximal effect)
# Procedure, shortened: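 VDR-UAS-bla HEK293T cells (2000/well, 2% charcoal-stripped FBS) were treated with titrated compounds plus 1-alpha,25-dihydroxyvitamin D3 (50 nM or 3 nM final) for 16 h at 37 C. CCF4 beta-lactamase fluorescence was read; Hill fits gave IC50.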
# [7] = target: Vitamin D3 receptor (Homo sapiens) (UniProt P11473); assay: qHTS assay for small molecule agonists of vitamin D receptor signaling (AID 588543; calls by dose curve;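 note: 0% = DMSO basal and 100% = reference agonist control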)
# Procedure, shortened: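 GeneBLAzer VDR-UAS-bla HEK293T cells in 2% charcoal-stripped FBS medium were dosed with compound titrations for 16 h at 37 °C; CCF4 β-lactamase readout (405 nm ex, 460/530 nm em). EC50 and efficacy from Hill fits, normalized to 50 nM calcitriol (100%) and DMSO (0%).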
# [8] = qHTS assay for small molecule antagonists of retinoid X receptor alpha signaling (AID 588546; active = well fitted inhibition curve with a large enough effect in the signal ratio, with a control signal flat, not every such curve was filed as active; the % refers to the signal ratio; note: potency is the fitted concentration of half-maximal effect;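 for max response: cells stimulated with 9-cis-retinoic acid as agonist; % is set by controls: 0 for no effect and ±100 for the full control effect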); details: HEK293T RXRa-UAS-bla, beta-lactamase ratio, antagonist mode; measured here: W530 green channel, cytotoxicity proxy
# Procedure, shortened: (§1)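 Beta-lactamase reporter inhibition, read as CCF4 fluorescence ratio (ex 405, em 460/530 nm) after 2 h at RT. HEK293T UAS-bla cells, 2500/well, were stimulated with 9-cis-RA at 500 or 100 nM final alongside test compound for 18 h at 37 C.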
# [9] = target: Retinoic acid receptor RXR-alpha (Homo sapiens) (UniProt P19793); assay: as above; details: HEK293T RXRa-UAS-bla, beta-lactamase ratio, antagonist mode
# Procedure, shortened: as §1
# [10] = target: Thyroid hormone receptor beta (Homo sapiens) (UniProt P10828); assay: qHTS assay for small molecule antagonists of thyroid hormone receptor beta signaling (AID 588547; active = well fitted inhibition curve with a large enough effect in the signal ratio, with a control signal flat, not every such curve was filed as active; the % refers to the signal ratio;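 note: cells stimulated with 0.4 nM T3 agonist during compound exposure; % is set by controls: 0 for no effect and ±100 for the full control effect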); details: TR-UAS-bla HEK293, beta-lactamase ratio, antagonist mode, 18 h
# Procedure, shortened: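 TR-UAS-bla GripTite HEK293 cells in 2% charcoal/dextran FBS medium were preincubated 4 h at 37 C, given compound (0.59 nM to 92 uM) plus 0.4 nM T3 (final) for 18 h, then CCF4 for 2 h at RT; Hill fit gave IC50.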
# [11] = qHTS assay for small molecule activators of the nuclear factor-kappa B (NF-kB) signaling pathway (AID 651749; active = well fitted activation curve with a large enough effect in the signal ratio; the % refers to the signal ratio; note: % of control where 0% means no effect); details: NF-kB-bla ME-180 cells, beta-lactamase FRET ratio, 16 h; activation: stronger effect = higher value
# Procedure, shortened: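 ME-180 cells stably carrying a beta-lactamase reporter under an NF-kB response element were exposed to compound or DMSO vehicle for 16 hr at 37C, 5% CO2. Pathway activation was read by FRET, since reporter expression disrupts FRET.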
# [12] = target: Nuclear receptor subfamily 1 group I member 2 (Rattus norvegicus) (UniProt Q9R1A7); assay: qHTS assay for small molecule activators of the rat pregnane X receptor (rPXR) signaling pathway (AID 651751; call rule not given here; note: 0% is about no effect); details: rPXR reporter cells, luciferase (One-Glo), 24 h
# [13] = qHTS assay for small molecule activators of the human pregnane X receptor (PXR) signaling pathway (AID 720659; call rule not given here; note: 0% is about no effect)
# [14] = target: Glucocorticoid receptor (Homo sapiens) (UniProt P04150); assay: qHTS assay for small molecule agonists of glucocorticoid receptor signaling (AID 588532; active = well fitted curve in the direction sought with a large enough effect in the signal ratio, with a control signal flat; the % refers to the signal ratio;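 note: 100% = dexamethasone at 0.1 µM and 0% = DMSO only wells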); details: HeLa MMTV-bla, beta-lactamase ratio, agonist, 18 h; activation: stronger effect = higher value, percent of dexamethasone control, DMSO zero
# Procedure, shortened: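 MMTV-bla HeLa, beta-lactamase reporter; medium with 1% charcoal/dextran-stripped FBS; cpds up to 92 uM, 18 h, 37 C; CCF4 readout 460/530 nm; Hill fit → EC50, efficacy vs 0.1 uM dexamethasone = 100%.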
# [15] = target: Thyroid hormone receptor beta (Homo sapiens) (UniProt P10828); assay: qHTS assay for small molecule agonists of thyroid hormone receptor beta signaling (AID 588545; calls by dose curve;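 note: 0% = DMSO only and 100% = 10 nM T3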)
# Procedure, shortened: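 TR-UAS-bla GripTite HEK 293 cells (2500/well, medium with 2% charcoal/dextran FBS) were treated in agonist mode for 18 h at 37 C, titrated. Beta-lactamase was read by CCF4 ratio after 2 h; normalized to 10 nM T3 (100%) and DMSO, Hill-fitted for EC50 and efficacy.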
# [16] = target: Guanine nucleotide-binding protein G(i) subunit alpha-1 (Homo sapiens) (UniProt P63096); assay: qHTS Assay for Inhibitors of RGS12 GoLoco Motif Activity (Green Fluorophore) (AID 879);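 note: 0% = labeled peptide with Gαi1 and full inhibition = labeled peptide alone without protein; negative values mean loss of peptide binding seen as reduced polarization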
# Procedure, shortened: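 Fluorescence polarization assay: 50 nM Gαi1 with 10 nM FITC-labeled RGS12 GoLoco peptide in 10 mM Tris pH 7.5, 150 mM NaCl, 0.1 mM GDP, 0.05% NP40, 10 min at room temperature with compound.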
# [17] = target: Pyruvate kinase (Leishmania mexicana) (UniProt Q27686); assay: qHTS Validation Assay for Inhibitors of Leishmania Mexicana Pyruvate Kinase (AID 945);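 note: 0% = DMSO only neutral control wells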
# Procedure, shortened: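 The enzyme is a highly purified E451W mutant of LmPYK used at 0.2 nM. It converts 0.5 mM PEP and 0.1 mM ADP over 1 h at room temperature; product ATP is quantified by luciferase luminescence relative to DMSO controls.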
# [18] = target: Pyruvate kinase PKM (Homo sapiens) (UniProt P14618); assay: qHTS Assay for Activators of Human Muscle Pyruvate Kinase (AID 954; active = well fitted curve in the direction sought with a large enough effect, not every such curve was filed as active;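 note: 0% = uninhibited enzyme and -100% = no enzyme or full thiadiazolimine inhibition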)
# Procedure, shortened: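 Purified human PKM2 (0.1 nM) with 0.5 mM PEP (Km) and 0.1 mM ADP in 50 mM imidazole pH 7.2, KCl, MgCl2, 1 h at room temperature; ATP formed read by coupled luciferase luminescence. Normalized to no-enzyme/110 uM thiadiazolimine inhibition; 0.3 nM enzyme column for activation.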
# [19] = target: Alpha-galactosidase A (Homo sapiens) (UniProt P06280); assay: Counterscreen for Glucocerebrosidase Inhibitors: qHTS Assay for Human alpha-Galactosidase at pH 4.5 (AID 992); note: 0% is about no effect
# Procedure, shortened: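 Human enzyme (2 nM) with 80 uM 4-methylumbelliferyl alpha-D-galactopyranoside in 50 mM citric acid, 0.005% Tween-20, pH 4.5, 20 min at room temperature. Compounds 0.7 nM–77 uM; fluorescence Ex 365/Em 440 after pH 10 stop; AC50 from Hill fits.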
# [20] = target: alpha-glucosidase (Oryza sativa, rice) (UniProt Q653V4); assay: Counterscreen for Glucocerebrosidase Inhibitors: qHTS Assay for Rice alpha-Glucosidase at pH 5.0 (AID 997);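 note: 0% = full activity with enzyme and -100% = basal without enzyme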
# Procedure, shortened: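 Rice alpha-glucosidase (4 nM final) with 400 uM 4-methylumbelliferyl-alpha-D-glucopyranoside in citrate buffer pH 5.0, 20 min at room temperature, stopped at pH 10; fluorescence 365/440 nm, compounds 0.7 nM–77 uM, AC50 from Hill fits.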
# Chain of Bile acid receptor (Homo sapiens) (Q96RI1 whole entry, looked up): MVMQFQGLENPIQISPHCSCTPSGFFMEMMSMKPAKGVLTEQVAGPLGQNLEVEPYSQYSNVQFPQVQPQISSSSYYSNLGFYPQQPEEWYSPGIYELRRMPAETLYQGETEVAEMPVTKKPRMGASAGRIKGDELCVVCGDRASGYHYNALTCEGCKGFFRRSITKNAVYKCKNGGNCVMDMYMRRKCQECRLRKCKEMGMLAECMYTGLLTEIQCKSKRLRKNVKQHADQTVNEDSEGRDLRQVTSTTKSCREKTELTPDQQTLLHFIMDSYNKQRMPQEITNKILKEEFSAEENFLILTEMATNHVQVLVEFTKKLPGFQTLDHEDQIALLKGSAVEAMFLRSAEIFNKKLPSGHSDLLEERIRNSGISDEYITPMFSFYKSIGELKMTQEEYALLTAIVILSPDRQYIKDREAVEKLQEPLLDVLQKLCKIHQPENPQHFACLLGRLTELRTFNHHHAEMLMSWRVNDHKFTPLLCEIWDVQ
# Chain of Cytochrome P450 3A4 (Homo sapiens) (P08684 whole entry, looked up): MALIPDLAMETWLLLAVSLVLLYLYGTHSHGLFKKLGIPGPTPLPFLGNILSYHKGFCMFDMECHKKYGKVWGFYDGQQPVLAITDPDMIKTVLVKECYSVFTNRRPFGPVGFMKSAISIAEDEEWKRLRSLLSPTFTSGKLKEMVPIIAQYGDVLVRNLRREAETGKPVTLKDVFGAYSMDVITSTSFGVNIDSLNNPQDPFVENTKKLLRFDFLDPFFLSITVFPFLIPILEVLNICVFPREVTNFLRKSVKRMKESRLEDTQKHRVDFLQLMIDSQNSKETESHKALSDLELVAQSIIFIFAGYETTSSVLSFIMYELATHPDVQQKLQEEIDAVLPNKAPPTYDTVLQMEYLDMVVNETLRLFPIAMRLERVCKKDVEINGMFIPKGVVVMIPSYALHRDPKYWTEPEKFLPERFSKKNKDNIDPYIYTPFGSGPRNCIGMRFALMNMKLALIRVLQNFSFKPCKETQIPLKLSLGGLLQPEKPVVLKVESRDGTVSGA
# Chain of Glucocorticoid receptor (Homo sapiens) (P04150 whole entry, looked up): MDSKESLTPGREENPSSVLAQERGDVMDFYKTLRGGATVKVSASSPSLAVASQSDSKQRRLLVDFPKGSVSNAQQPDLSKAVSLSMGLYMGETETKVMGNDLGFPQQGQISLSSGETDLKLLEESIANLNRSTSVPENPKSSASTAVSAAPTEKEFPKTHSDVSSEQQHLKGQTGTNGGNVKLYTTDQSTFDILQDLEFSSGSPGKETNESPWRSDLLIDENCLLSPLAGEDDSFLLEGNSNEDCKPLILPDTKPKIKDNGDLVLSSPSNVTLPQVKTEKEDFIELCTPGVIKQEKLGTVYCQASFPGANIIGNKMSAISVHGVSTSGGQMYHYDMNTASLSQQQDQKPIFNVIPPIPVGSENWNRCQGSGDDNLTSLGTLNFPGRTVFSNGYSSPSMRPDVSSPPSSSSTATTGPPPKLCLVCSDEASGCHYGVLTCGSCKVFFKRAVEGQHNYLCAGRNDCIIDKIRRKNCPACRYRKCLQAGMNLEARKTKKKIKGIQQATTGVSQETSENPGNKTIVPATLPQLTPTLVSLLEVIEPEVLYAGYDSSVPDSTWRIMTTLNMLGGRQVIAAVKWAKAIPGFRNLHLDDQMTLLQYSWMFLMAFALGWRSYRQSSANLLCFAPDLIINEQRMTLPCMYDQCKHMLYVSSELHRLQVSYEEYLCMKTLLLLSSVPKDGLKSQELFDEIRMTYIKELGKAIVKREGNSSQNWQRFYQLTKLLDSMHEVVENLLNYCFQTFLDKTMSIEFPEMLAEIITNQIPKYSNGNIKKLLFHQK
# Chain of Vitamin D3 receptor (Homo sapiens) (P11473 whole entry, looked up): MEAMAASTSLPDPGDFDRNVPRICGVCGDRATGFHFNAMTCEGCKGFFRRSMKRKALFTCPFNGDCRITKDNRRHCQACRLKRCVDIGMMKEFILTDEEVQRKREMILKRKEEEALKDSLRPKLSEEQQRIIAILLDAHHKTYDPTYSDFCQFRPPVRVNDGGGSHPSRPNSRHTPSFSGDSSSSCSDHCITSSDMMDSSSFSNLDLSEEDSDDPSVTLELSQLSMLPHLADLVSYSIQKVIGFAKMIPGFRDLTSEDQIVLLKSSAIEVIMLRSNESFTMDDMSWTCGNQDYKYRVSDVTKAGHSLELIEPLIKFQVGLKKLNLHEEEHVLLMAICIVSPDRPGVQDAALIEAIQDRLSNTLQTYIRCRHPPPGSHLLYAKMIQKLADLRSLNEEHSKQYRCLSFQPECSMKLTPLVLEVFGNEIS
# Chain of Thyroid hormone receptor beta (Homo sapiens) (P10828 whole entry, looked up): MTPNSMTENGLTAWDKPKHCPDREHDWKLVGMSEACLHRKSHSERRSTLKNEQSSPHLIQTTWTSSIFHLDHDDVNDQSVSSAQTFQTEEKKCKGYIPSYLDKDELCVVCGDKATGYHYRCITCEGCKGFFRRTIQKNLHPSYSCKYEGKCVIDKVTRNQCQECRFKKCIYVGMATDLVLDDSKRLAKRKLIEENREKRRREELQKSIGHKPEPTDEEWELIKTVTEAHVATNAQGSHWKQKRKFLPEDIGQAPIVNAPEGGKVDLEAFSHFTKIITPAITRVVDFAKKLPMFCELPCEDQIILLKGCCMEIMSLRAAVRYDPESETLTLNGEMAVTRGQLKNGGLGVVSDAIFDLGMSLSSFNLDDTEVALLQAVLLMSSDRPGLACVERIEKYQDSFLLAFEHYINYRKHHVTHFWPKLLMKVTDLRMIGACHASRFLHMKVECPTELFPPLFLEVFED
# Chain of Nuclear receptor subfamily 1 group I member 2 (Rattus norvegicus) (Q9R1A7 whole entry, looked up): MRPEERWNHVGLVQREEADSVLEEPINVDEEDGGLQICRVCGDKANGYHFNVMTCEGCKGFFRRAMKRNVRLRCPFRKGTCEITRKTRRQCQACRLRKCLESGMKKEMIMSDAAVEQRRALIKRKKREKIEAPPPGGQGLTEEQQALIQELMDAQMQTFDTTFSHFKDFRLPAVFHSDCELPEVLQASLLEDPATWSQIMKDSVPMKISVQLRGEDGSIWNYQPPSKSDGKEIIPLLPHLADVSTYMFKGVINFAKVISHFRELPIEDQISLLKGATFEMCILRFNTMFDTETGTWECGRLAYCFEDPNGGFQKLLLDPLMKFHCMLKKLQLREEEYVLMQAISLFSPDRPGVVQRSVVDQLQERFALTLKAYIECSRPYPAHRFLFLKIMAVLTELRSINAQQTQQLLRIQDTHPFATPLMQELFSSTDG
# Chain of Retinoic acid receptor RXR-alpha (Homo sapiens) (P19793 whole entry, looked up): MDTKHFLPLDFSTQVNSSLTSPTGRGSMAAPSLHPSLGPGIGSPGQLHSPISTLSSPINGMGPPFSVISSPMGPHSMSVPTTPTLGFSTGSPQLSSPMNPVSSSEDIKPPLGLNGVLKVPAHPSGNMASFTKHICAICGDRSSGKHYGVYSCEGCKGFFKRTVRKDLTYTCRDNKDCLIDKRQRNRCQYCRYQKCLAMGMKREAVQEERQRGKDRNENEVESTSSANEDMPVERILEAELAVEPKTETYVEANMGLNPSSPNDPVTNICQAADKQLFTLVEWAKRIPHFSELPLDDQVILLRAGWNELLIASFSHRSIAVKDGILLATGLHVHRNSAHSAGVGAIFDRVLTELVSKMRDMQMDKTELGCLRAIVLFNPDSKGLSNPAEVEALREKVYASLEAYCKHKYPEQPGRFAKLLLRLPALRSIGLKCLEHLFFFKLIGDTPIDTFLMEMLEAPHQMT
# Chain of Pyruvate kinase (Leishmania mexicana) (Q27686 2-499 E452W): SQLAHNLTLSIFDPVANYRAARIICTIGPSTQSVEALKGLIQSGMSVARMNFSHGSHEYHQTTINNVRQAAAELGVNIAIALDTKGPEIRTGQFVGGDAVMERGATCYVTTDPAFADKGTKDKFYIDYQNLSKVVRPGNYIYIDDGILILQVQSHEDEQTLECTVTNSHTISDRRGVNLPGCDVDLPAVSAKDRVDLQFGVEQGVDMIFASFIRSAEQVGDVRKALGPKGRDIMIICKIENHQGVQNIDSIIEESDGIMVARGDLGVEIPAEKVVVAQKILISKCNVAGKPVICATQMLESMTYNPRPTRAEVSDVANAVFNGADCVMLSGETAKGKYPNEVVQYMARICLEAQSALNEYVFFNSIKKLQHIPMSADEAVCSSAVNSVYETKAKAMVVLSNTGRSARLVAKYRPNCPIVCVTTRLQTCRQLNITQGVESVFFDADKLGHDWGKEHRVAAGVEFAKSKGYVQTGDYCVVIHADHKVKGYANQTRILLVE
# Chain of Pyruvate kinase PKM (Homo sapiens) (P14618 whole entry, looked up): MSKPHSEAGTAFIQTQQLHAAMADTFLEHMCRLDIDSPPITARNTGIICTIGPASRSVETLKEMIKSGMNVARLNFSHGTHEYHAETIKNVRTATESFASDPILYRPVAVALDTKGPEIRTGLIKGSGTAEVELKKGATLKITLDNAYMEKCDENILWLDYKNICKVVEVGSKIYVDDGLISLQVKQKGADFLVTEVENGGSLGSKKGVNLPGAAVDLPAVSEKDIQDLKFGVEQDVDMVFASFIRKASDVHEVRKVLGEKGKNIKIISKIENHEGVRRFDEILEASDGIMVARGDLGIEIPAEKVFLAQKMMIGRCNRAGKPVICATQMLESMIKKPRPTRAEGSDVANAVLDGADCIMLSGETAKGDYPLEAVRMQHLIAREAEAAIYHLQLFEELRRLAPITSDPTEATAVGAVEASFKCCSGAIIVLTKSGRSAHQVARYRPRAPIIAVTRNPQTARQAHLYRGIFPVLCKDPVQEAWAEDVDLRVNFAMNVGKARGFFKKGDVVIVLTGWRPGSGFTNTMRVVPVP
# Chain of Guanine nucleotide-binding protein G(i) subunit alpha-1 (Homo sapiens) (P63096 whole entry, looked up): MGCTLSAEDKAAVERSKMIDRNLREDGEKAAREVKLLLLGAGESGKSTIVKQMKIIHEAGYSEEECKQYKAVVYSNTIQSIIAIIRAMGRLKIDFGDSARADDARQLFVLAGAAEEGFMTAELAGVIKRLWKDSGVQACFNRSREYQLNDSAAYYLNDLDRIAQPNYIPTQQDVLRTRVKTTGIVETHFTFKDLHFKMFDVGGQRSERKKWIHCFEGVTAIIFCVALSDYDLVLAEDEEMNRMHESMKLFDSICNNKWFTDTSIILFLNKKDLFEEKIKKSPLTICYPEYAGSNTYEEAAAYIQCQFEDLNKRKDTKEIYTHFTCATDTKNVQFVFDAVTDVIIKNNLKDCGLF
smiles,measurement,setting,value
FC(F)(F)c1ccc(Cl)cc1,caspase-3 activation,[1],2.36% (inactive)
same,Potency,[2],inactive
same,Potency,[3],inactive
same,activation,[4],3.21% (inactive) and 2.89% (inactive)
same,Potency,[5],inactive
same,Potency,[6],inactive
same,outcome,[7],inactive
same,max response,[8],-9.15%
same,max response,[9],-8.02% (inactive)
same,activity change % (negative = inhibition),[10],6.64% (inactive)
same,activation,[11],0.334% (inactive) and 1.17% (inactive)
same,max response,[12],-0.484% (inactive) and -1.67% (inactive)
same,outcome,[13],inactive
[CH3][Hg][Cl],caspase-3 activation,[1],-8.35% (inactive)
same,Potency,[2],inactive
same,Potency,[3],5.01 µM (active)
same,activation,[14],-4.13% (inactive)
same,Potency,[5],11.2 µM (active)
same,Potency,[6],3.16 µM (active)
same,max response,[8],-30.3%
same,Potency,[9],2.24 µM (active)
C[C@@H]1CC[C@@]2(OC1)O[C@H]1[C@@H](O)[C@H]3[C@@H]4CC[C@H]5C[C@@H](O[C@@H]6O[C@H](CO)[C@H](O[C@@H]7O[C@H](CO)[C@@H](O)[C@H](O[C@@H]8OC[C@@H](O)[C@H](O)[C@H]8O)[C@H]7O[C@@H]7O[C@H](CO)[C@@H](O)[C@H](O[C@@H]8O[C@H](CO)[C@@H](O)[C@H](O)[C@H]8O)[C@H]7O)[C@H](O)[C@H]6O)[C@H](O)C[C@]5(C)[C@H]4CC[C@]3(C)[C@H]1[C@@H]2C,Potency,[2],inactive
same,Potency,[3],15.8 µM (active)
same,outcome,[13],inactive
C=C(CC1(C(C)NP(=O)(c2ccccc2)c2ccccc2)CC1)c1ccccc1 (stereo not drawn),Potency,[2],3.98 µM (active)
CCCCCCCCn1sccc1=O,Potency,[3],3.98 µM (active)
same,activation,[4],6.4% (inactive)
same,Potency,[5],inactive
same,Potency,[6],22.4 µM (active)
same,outcome,[7],inactive
same,Potency,[15],inactive
same,activation,[11],-0.619% (inactive) and -1.03% (inactive)
N#CSCSC#N,caspase-3 activation,[1],-5.48% (active)
same,Potency,[2],inactive
same,Potency,[3],7.94 µM (active)
same,activation,[4],17.3% (inactive)
same,activation,[14],0.19% (inactive)
COP(=O)(OC)O/C(=C\Cl)c1cc(Cl)c(Cl)cc1Cl,activation,[4],-2.88% (inactive)
same,Potency,[15],inactive
same,activity change % (negative = inhibition),[10],2.4% (inactive)
same,activation,[11],-1.17% (inactive)
same,max response,[12],1.57% (inactive)
CN(C)c1ccc(N=O)cc1,Potency,[2],inactive
same,Potency,[3],2.51 µM (active)
same,activation,[4],-4.92% (inactive)
same,Potency,[15],inactive
CC(=O)[O-].CC(=O)[O-].O.O.[Cd+2],caspase-3 activation,[1],4.84% (inactive)
same,Potency,[15],inactive
Oc1ccc2c3c1O[C@@H]1[C@@H](O)CC[C@]4(O)[C@H](C2)N(CC2CCC2)CC[C@@]314,Potency,[16],inactive
same,Potency,[17],inactive
same,outcome,[18],inactive
same,outcome,[19],inactive
same,outcome,[20],inactive
O=[N+]([O-])c1ccc(O[C@H]2O[C@@H](CO)[C@@H](O)[C@@H](O)[C@@H]2F)c([N+](=O)[O-])c1,Potency,[16],inactive
same,Potency,[17],inactive
same,outcome,[18],inactive
same,outcome,[19],inactive
same,outcome,[20],inactive
